Test results as given in the supplement of paper PMC10981050.
“And” between values parts separate entries of the source, which are not always exact repeats. Equal entries are not always repeated. Structures can show the parent of a compound that is named as a salt.

Experiments:
Test in all cases: cell viability relative to vehicle control; higher = less cytotoxic
Conditions in all cases: 10 µM
K562 = tested on: K562
Summary of the method: (§1)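 CRISPR-edited mutant clones and isogenic wild-type clones from four leukaemia lines were screened against Selleck bioactive, kinase and epigenetic probe libraries, with identity-inconsistent compounds excluded. Each compound was acoustically dispensed at a single 10 µM dose into 384-well plates holding 2000 cells in 50 µL medium per well. After 48 h the supernatant was removed and CellTiter-Glo luminescence was read. Viability was expressed as percent of the on-plate vehicle control and analysed in Genedata Screener.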

MARIMO = tested on: MARIMO
Summary of the method: as §1

MOLM14 = tested on: MOLM14
Summary of the method: as §1

OCI-AML2 = tested on: OCI-AML2
Summary of the method: as §1

SMILES | cell viability (K562; SRSF2 genotype: SRSF2 P95H/wt) | cell viability (K562; SRSF2 genotype: SRSF2 wt/wt) [%] | cell viability (MARIMO; SRSF2 genotype: SRSF2 P95H/wt) [%] | cell viability (MARIMO; SRSF2 genotype: SRSF2 wt/wt) [%] | cell viability (MOLM14; SRSF2 genotype: SRSF2 P95H/wt) [%] | cell viability (MOLM14; SRSF2 genotype: SRSF2 wt/wt) [%] | cell viability (OCI-AML2; SRSF2 genotype: P95H/wt) [%] | cell viability (OCI-AML2; SRSF2 genotype: wt/wt) [%]
CCNc1nc(Nc2cc(F)c(C(=O)N3CCOCC3)cc2OC)ncc1C(F)(F)F | 102% and 98.9% | 99.2 | 93.3 | 109 | 90 | 103 | 87.8 | 93.7
CNC(=O)c1c(C)oc2cc(Oc3ncnc4cc(OC)c(OC)cc34)ccc12 [Fruquintinib] | 101% and 96.7% | 97.1 | 98.6 | 99.7 | 95.8 | 105 | 84.3 | 85.4
Oc1nc(-c2ccc(C(F)(F)F)cc2)nc2c1CSCC2 | 105% and 99.2% | 105 | 104 | 105 | 94 | 95.5 | 94.6 | 96.7
CC(=O)Nc1cccc(-n2c(=O)n(C3CC3)c(=O)c3c(Nc4ccc(I)cc4F)n(C)c(=O)c(C)c32)c1 | 67.7% and 87.2% | 77.8 | 39.6 | 38.5 | 42.3 | 27.1 | 39.8 | 41.6
CN[C@@H]1[C@H](O)[C@H](NC)[C@H]2O[C@@]3(O)C(=O)C[C@@H](C)O[C@H]3O[C@@H]2[C@H]1O [Spectinomycin 2HCl] | 101% and 102% | 93.5 | 103 | 102 | 104 | 99 | 106 | 94.4
Cc1ccc(C(=O)O)c(O)c1 [4-Methylsalicylic acid] | 107% and 102% | 103 | 108 | 111 | 99.7 | 109 | 99.3 | 95.5
OC1CCC(Nc2ncc3nc(Nc4c(F)cc(F)cc4F)n([C@H]4CCOC4)c3n2)CC1 (stereo not given in full) [Tanzisertib(CC-930)] | 101% and 111% | 114 | 116 | 103 | 91.8 | 109 | 117 | 122
CSCC1CN(/N=C/c2ccc([N+](=O)[O-])o2)C(=O)O1 (stereo not given) [Nifuratel] | 85.1% and 77.7% | 78.8 | 78.3 | 82.2 | 77 | 80.1 | 79.1 | 87.3
C[C@@H]1Cc2c([nH]c3ccccc23)[C@@H](c2c(F)cc(/C=C/C(=O)O)cc2F)N1CC(C)(C)F | 106% and 105% | 108 | 107 | 104 | 101 | 97.4 | 117 | 107
N#CC(c1ccc(Cl)cc1)c1c(Cl)cc(-n2ncc(=O)[nH]c2=O)cc1Cl (stereo not given) [Diclazuril] | 101% and 88.5% | 85.2 | 83.8 | 94.7 | 84.4 | 86.3 | 91.3 | 80.8
O=C(O)c1ccc(N2C(=O)C(=Cc3ccc(-c4ccc([N+](=O)[O-])cc4)o3)C=C2c2ccccc2)cc1 | 86.8% and 85.4% | 84.5 | 104 | 108 | 82.2 | 94 | 97.9 | 98.2
CCCc1cc(=O)[nH]c(=S)[nH]1 [Propylthiouracil] | 107% and 91.6% | 94 | 93.1 | 96.5 | 100 | 96.8 | 106 | 110
Cc1ccc(Nc2cc(N[C@@H]3CCCC[C@@H]3N)nnc2C(N)=O)nc1C | 80.8% and 84.1% | 80.7 | 76.2 | 79 | 18.6 | 18 | 15.1 | 25.2
NC(=O)N1CCC(CC(=O)N2CCC([C@H]3c4ncc(Br)cc4CCc4cc(Cl)cc(Br)c43)CC2)CC1 | 49.1% and 62.3% | 52.4 | 44.8 | 45.7 | 37.4 | 35.7 | 38 | 32
N#Cc1ccc(-c2csc(NN=C3CCCC3)n2)cc1 [Remodelin] | 76.6% and 86.8% | 87.6 | 66.9 | 62.1 | 92.3 | 99.4 | 61 | 72.3
COc1ccc(-c2cc(=O)c3c(O)cc(O)cc3o2)cc1O [Diosmetin (Luteolin 4-methyl ether)] | 86.7% and 96.9% | 83.9 | 105 | 121 | 50.9 | 53.6 | 81 | 74.6
Cc1[nH]nc(C(F)(F)F)c1Cc1sc2c(c1C(=O)N1C[C@](C)(O)CO1)c(=O)n(C)c(=O)n2C(C)C | 40% and 62.9% | 61.3 | 90.5 | 103 | 92.8 | 89.3 | 99.7 | 99.9
O=C(CCc1ccc(O)cc1)c1c(O)cc(O)cc1O[C@@H]1O[C@H](CO)[C@@H](O)[C@H](O)[C@H]1O [Phlorizin (Phloridzin)] | 104% and 94.2% | 92.3 | 93 | 102 | 92.2 | 94.8 | 90.1 | 91.7
CC(C)OC(=O)CCC/C=C\C[C@@H]1[C@@H](/C=C/[C@@H](O)COc2cccc(C(F)(F)F)c2)[C@H](O)C[C@@H]1O [Travoprost] | 67.1% and 66.4% | 65 | 57.9 | 40.1 | 79.1 | 94.4 | 23.5 | 37.8
CC(C)(C)c1cc(O)ccc1O | 99.8% and 100% | 93.8 | 21.6 | 0.51 | 48 | 54.4 | 37.9 | 29.7

SMILES | cell viability (K562; SRSF2 genotype: SRSF2 P95H/wt) | cell viability (K562; SRSF2 genotype: SRSF2 wt/wt) [%] | cell viability (MARIMO; SRSF2 genotype: SRSF2 P95H/wt) [%] | cell viability (MARIMO; SRSF2 genotype: SRSF2 wt/wt) [%] | cell viability (MOLM14; SRSF2 genotype: SRSF2 P95H/wt) [%] | cell viability (MOLM14; SRSF2 genotype: SRSF2 wt/wt) [%] | cell viability (OCI-AML2; SRSF2 genotype: P95H/wt) [%] | cell viability (OCI-AML2; SRSF2 genotype: wt/wt) [%]
CC(C)n1nc(-c2ccc3oc(N)nc3c2)c2c(N)ncnc21 | 31.8% and 31.3% | 29.9 | 37.9 | 32.7 | 13.6 | 15.8 | 6.33 | 12
CC(=O)O[C@@]12CO[C@@H]1C[C@H](O)[C@@]1(C)C(=O)[C@H](O)C3=C(C)[C@@H](OC(=O)[C@H](O)[C@@H](NC(=O)OC(C)(C)C)c4ccccc4)C[C@@](O)([C@@H](OC(=O)c4ccccc4)[C@H]21)C3(C)C [Docetaxel Trihydrate] | 24.8% and 32.4% | 32.7 | 8.87 | 5.68 | 8.57 | 4.2 | 6.94 | 13.5
Cc1cc(C)nc(NS(=O)(=O)c2ccc(N)cc2)n1 [Sulfamethazine] | 108% and 111% | 108 | 105 | 109 | 110 | 110 | 119 | 96.2
N#Cc1ccc(COC[C@H]2O[C@@H](n3c(NCc4ccc(Cl)c(Cl)c4)nc4c(N)ncnc43)[C@H](O)[C@@H]2O)cc1 | 52% and 62.8% | 45.7 | 32.5 | 35.6 | 26 | 14.3 | 35.1 | 34.8
OCCc1c[nH]c2ccccc12 [Tryptophol] | 102% and 92.7% | 94.7 | 100 | 110 | 97.8 | 99.4 | 90.5 | 111
CSc1cccc(Nc2ncc3cc(-c4c(Cl)cccc4Cl)c(=O)n(C)c3n2)c1 | 6.76% and 14.3% | 9.82 | 34.3 | 65.4 | 26.6 | 31.6 | 12.8 | 20.9
CCOC(=O)c1ccc(NC2CCCCC2)c(N)c1 [Ferrostatin-1 (Fer-1)] | 98.7% and 94.8% | 88.4 | 90.6 | 106 | 104 | 102 | 94.3 | 90.4
COc1ccc(/C=C/C(=O)c2c(O)cc(OC)cc2OC)cc1 [Flavokawain A] | 95.5% and 92.8% | 92.7 | 78.9 | 82.6 | 72.6 | 103 | 71.2 | 74.3
CCCCCCC=CCCCCCCCc1cccc(O)c1C(=O)O [Ginkgolic Acid] | 103% and 101% | 104 | 108 | 110 | 109 | 107 | 100 | 106
Cc1nc(C#Cc2ccnc(Cl)c2)c(C)n1-c1ccc(OC(F)(F)F)cc1 | 75.6% and 89.6% | 75.7 | 82.7 | 88.9 | 78.8 | 80.2 | 55.7 | 68.7
COc1cc2c3cc1Oc1c(OC)c(OC)cc4c1[C@@H](Cc1ccc(O)c(c1)Oc1ccc(cc1)C[C@@H]3N(C)CC2)N(C)CC4 [Berbamine (dihydrochloride)] | 72.6% and 53.2% | 66.9 | 70.8 | 72.8 | 68.2 | 78.2 | 57.1 | 60.4
O=c1[nH]c(=O)n([C@H]2C[C@H](O)[C@@H](CO)O2)cc1C(F)(F)F [Trifluridine (Viroptic)] | 85.4% and 99.2% | 85.7 | 48.5 | 52.3 | 52.7 | 18.8 | 21.6 | 26.8
Oc1cc(CNC(=S)/C=C/c2cc(O)c(O)c(Br)c2)cc(O)c1O | 20.1% and 32.5% | 23.6 | 16.6 | 23.2 | 14.3 | 5.87 | 28.1 | 26.9
CO[C@H]1C[C@H](O[C@@H]2/C(C)=C/C[C@@H]3C[C@@H](C[C@]4(CC[C@H](C)[C@@H](C5CCCCC5)O4)O3)OC(=O)[C@@H]3C=C(C)/C(=N/O)[C@H]4OC/C(=C\C=C\[C@@H]2C)[C@]43O)O[C@@H](C)[C@@H]1O [Selamectin] | 16.6% and 37.1% | 27.3 | 3.71 | 4.17 | 38.4 | 17 | 10.6 | 24.5
Cc1ccc(NC(=O)c2ccc(CN3CCN(C)CC3)cc2)cc1Nc1nccc(-c2cccnc2)n1 [Imatinib Mesylate (STI571)] | 11.9% and 25.7% | 16.7 | 103 | 104 | 80.7 | 94 | 82.3 | 78
CNc1nc(-c2ccc3c(N)n[nH]c3c2)cc(N2C[C@@H](C(=O)NC3CCCCC3)CC[C@H]2C)n1 | 78.3% and 74.9% | 73.5 | 72.1 | 72.8 | 42.3 | 39.5 | 47.6 | 40.7
Cn1nc(C(C)(C)C)cc1C(=O)N[C@@H](Cc1cccc(Cl)c1)C(=O)NCC#N [Cathepsin Inhibitor 1] | 93.5% and 89.9% | 83.2 | 93.1 | 100 | 92.4 | 98.4 | 97.8 | 95.9
CN(C)C(=O)COC(=O)Cc1ccc(OC(=O)c2ccc(NC(=N)N)cc2)cc1 [Camostat Mesilate (FOY-305)] | 100% and 101% | 96.3 | 108 | 98.4 | 106 | 98.8 | 100 | 99.6
O=c1cc(N2CCOCC2)oc2c(-c3ccc4c(c3)OCCO4)csc12 | 39.4% and 50.7% | 46.9 | 36.4 | 30.9 | 15.7 | 18.2 | 3.38 | 11.7
CCCCCCCC(=O)N[C@H](CN1CCCC1)[C@H](O)c1ccc2c(c1)OCCO2 [Eliglustat (Tartrate)] | 95.2% and 103% | 99.4 | 91.1 | 89.7 | 90 | 99.9 | 94 | 97.1
